Peg3 prom inh-1: inhibitors of Peg3 promoter. HeLa PEG-Prom luciferase reporter, luminescence, overnight. inhibition, % at 20 µM. 360,000 compounds, 1.7% hits;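 active = inhibition of at least 50% at 20 µM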
KKLEB tox: CF airway cell cytotoxicity counter-screen; KKLEB CF airway cells viability, ATPlite luminescence, overnight; stronger effect = lower value; cells stimulated with P. aeruginosa culture filtrate; 360,000 compounds, 0.36% hits; activity change (cytotoxicity), % at 5 µM;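 active = corrected activity change at or below -50% at 5 µM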
CF NFkB block: cystic fibrosis NF-kB activation inhibition; KKLEB NF-kB-GFP reporter, PAF-induced, GFP fluorescence overnight; inhibition, % at 5 µM; 360,000 compounds, 0.86% hits; AID 588850;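 active = at least 50% inhibition at 5 µM, scaled per plate between neutral and stimulator controls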;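 also: PAF is a Pseudomonas aeruginosa culture filtrate used as stimulus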
HIF-2a inh: HIF-2a inhibition; inhibition, % at 18.8 µM; AID 624352; 786-0 RCC cells HIF-2a reporter, luciferase luminescence, overnight; 360,000 compounds, 0.72% hits;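 active = inhibition of the luminescence signal of 40% or more relative to plate controls, in a single-dose primary screen at 18.75 µM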
Shn3 inh set2: inhibitors of Schnurri-3 3'UTR reporter in osteoblasts | Clone20 osteoblast Shn3 3'UTR firefly luciferase, 24 h | 360,000 compounds, 0.52% hits | inhibition, % at 12.5 µM;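 active = mean inhibition of at least 75% with every replicate also reaching 75%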
Peg3 prom inh-2: confirmation of Peg3 promoter inhibitors | AID 602417 | HeLa PEG-Prom luciferase reporter, luminescence, overnight | shares compounds with Peg3 prom inh-1 | inhibition, % at 20 µM | 1,300 compounds, 84% hits;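 active = at 20 µM dose, 40% or more inhibition averaged across four replicates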
CF NFkB conf: CF NF-kB inhibition confirmation, single concentration. shares compounds with CF NFkB block. KKLEB CF airway cells, PAF-induced NF-kB-GFP fluorescence, overnight. inhibition, % at 5 µM. 1,300 compounds, 64% hits. AID 602472; in the data active = inhibition above about 40%;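 also: stimulus PAF is a Pseudomonas aeruginosa filtrate and not platelet activating factor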
Mdm2-MdmX confirm: Mdm2/MdmX (human) interaction inhibition, confirmed; inhibition, % at 8 µM; AID 504601; SaOS-2 split-luciferase Mdm2/MdmX complementation, luminescence; shares compounds with HIF-2a inh; 740 compounds, 99% hits;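 active = mean inhibition of the luminescence signal across two replicates at or above 26 percent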
HIF-2a inh conf: HIF-2a inhibition, single concentration confirmation; shares compounds with HIF-2a inh; 786-0 RCC cells, HIF-2a luciferase reporter luminescence, overnight; inhibition, % at 18.8 µM; 1,800 compounds, 56% hits; AID 651580;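 active = mean inhibition across four replicates of at least 40 percent at the single tested concentration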
HIF-1a cs: inhibits HIF-1a reporter, a counter-screen for HIF-2a inhibitors | inhibition, % at 18.8 µM | shares compounds with HIF-2a inh | MiaPaCa-2 HIF-1a luciferase reporter, desferoxamine, overnight | 1,800 compounds, 72% hits;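 active = mean inhibition of the reporter signal across four replicates at the single tested dose of 50% or more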
Of the large screens only hits and unclear results are named; the others gave an inactive call (follow-up assays come after a bar, where shown). Compounds with a hit are over-represented: about 2.6% of the library has one in this group of screens.

COc1cc(O)cc2c1C(=O)OC(C)CCCC(=O)CCC/C=C\2 (stereo not given)	none
COc1ccc2nc(-c3ccc(CN4CCC(n5c(=O)[nH]c6ccccc65)CC4)cc3)c(-c3ccccc3)nc2c1	none (no result: Peg3 prom inh-1, KKLEB tox, CF NFkB block, Shn3 inh set2)
CC[C@@H](O)C[C@H]1CCC[C@@]2(C[C@@H]3OC(=O)/C=C/[C@@](C)(O)[C@@H](O)[C@H](C)[C@@H](O)[C@H](OC4CCC(N(C)C)C(C)O4)[C@@H](O)[C@](C)(O)CCCCC/C=C/[C@@H]4CC(C)(C)O[C@@]4(O)C[C@H](O2)[C@H]3C)O1 (stereo not given in full)	Peg3 prom inh-1 89.2, Shn3 inh set2 90.2 | Peg3 prom inh-2 92.5
CC(=O)OC(C)(C)/C=C/C(=O)C(C)(O)C1[C@H](O)C[C@@]2(C)C3CC=C4C(CC[C@@H](O)C4(C)C)[C@]3(CO)C(=O)C[C@]12C (stereo not given in full)	Peg3 prom inh-1 83.8, KKLEB tox -92.1, CF NFkB block 91.3, HIF-2a inh 72.3 | Peg3 prom inh-2 86.6 | HIF-2a inh conf 73.3 | HIF-1a cs 104.7
COc1cccc(N(C(C)=O)C2=NCCCS2)c1	none
C=C1C(C)C2C(Cc3ccccc3)NC(=O)C23OC(=O)/C=C/C(O)CCCC(C)C/C=C/C3C1O (stereo not given)	Peg3 prom inh-1 57.5, CF NFkB block 75.6 | CF NFkB conf 97.5
O=C1C=CC(=O)C2C1C1(Cl)C(Cl)=C(Cl)C2(Cl)C1(Cl)Cl (stereo not given)	Peg3 prom inh-1 65.4, CF NFkB block 54.3 | CF NFkB conf inactive
COc1ccc(-n2nnnc2C(CCSC)N2CCC(n3c(=O)[nH]c4ccccc43)CC2)cc1 (stereo not given)	Peg3 prom inh-1 56.5, CF NFkB block 80.7 | Peg3 prom inh-2 42.4 | CF NFkB conf 69.8
COc1ccc(C(c2nnnn2-c2ccc(OC)cc2)N2CCC3(CC2)C(=O)NCN3c2ccccc2)cc1 (stereo not given)	none
CCS(=O)(=O)NC(C)c1nnc2n1-c1ccc(Br)cc1C(c1ccccc1Cl)=NC2 (stereo not given)	none
N#Cc1ccc(Cn2cc(C=O)c3ccccc32)cc1	Peg3 prom inh-1 73.6 | Peg3 prom inh-2 60.6
CCC(=O)c1cn(Cc2ccc(C#N)cc2)c2ccccc12	none
CC1=CC2/C=C(\C)CCC(O)C(O)/C=C/C(=O)C23C(=O)NC(CC(C)C)C3C1C (stereo not given)	Peg3 prom inh-1 107.8, KKLEB tox -64.3, CF NFkB block 92.2, HIF-2a inh 92.5, Shn3 inh set2 98.6 | Peg3 prom inh-2 98.0 | Mdm2-MdmX confirm 103.0 | HIF-2a inh conf 99.2 | HIF-1a cs 102.0
CCOC(=O)[C@]12Cc3cc(C)ccc3[C@H]1N(Cc1ccccc1)C(=O)c1ccccc12	Peg3 prom inh-1 65.1 | Peg3 prom inh-2 inactive
COc1ccc(N2C(=O)CC(N3CCC(n4c(=O)[nH]c5ccccc54)CC3)C2=O)cc1 (stereo not given)	none
Cc1cc(C)cc(N2C(=O)NC(=O)/C(=C\c3cccn3-c3ccc(Cl)cc3)C2=O)c1	Peg3 prom inh-1 104.2 | Peg3 prom inh-2 56.0
Cc1ccc(N=Nc2c(O)[nH]c(=O)[nH]c2=O)c([N+](=O)[O-])c1	none
Cc1ccccc1CN1Cc2cnnn2-c2ccccc2C1C#N (stereo not given)	Peg3 prom inh-1 95.3, HIF-2a inh 91.7 | Peg3 prom inh-2 98.0 | HIF-2a inh conf 96.7 | HIF-1a cs 106.5
CCC1(OC(=O)CN)C(=O)OCc2c1cc1n(c2=O)Cc2cc3ccccc3nc2-1 (stereo not given)	Peg3 prom inh-1 83.5, CF NFkB block 79.2 | Peg3 prom inh-2 72.6
COc1ccc(-n2c(/C=C/c3ccc(O)c(OC)c3)nc3ccccc3c2=O)cc1	Peg3 prom inh-1 55.5 | Peg3 prom inh-2 68.8
CC(Cc1cccs1)NCc1ccccc1 (stereo not given)	none
COc1cc2c(c(OC)c1O)-c1ccc(OC)c(=O)cc1C(NC(=O)C(F)(F)F)CC2 (stereo not given)	CF NFkB block 51.0 | CF NFkB conf 87.4
O=C(CN1CCOCC1)c1cccc2ccccc12	none
O=C(c1ccc(Cl)cc1)C1CCCN(Cc2ccc3nonc3c2)C1 (stereo not given)	none
COc1ccc2c(c1)[nH]c1c(C)nccc12	CF NFkB block 57.3, HIF-2a inh 38.4 | CF NFkB conf 82.9 | HIF-2a inh conf inactive | HIF-1a cs 86.0
CC(C)(C)c1nc(N2CCN(C(=O)c3ccco3)CC2)c2nnn(Cc3ccccc3Cl)c2n1	none
CC(=O)OC1(C)CC(C)C(=O)C(C(O)CC2CC(=O)NC(=O)C2)C1 (stereo not given)	Peg3 prom inh-1 105.4, CF NFkB block 80.6, HIF-2a inh 77.3, Shn3 inh set2 95.0 | Peg3 prom inh-2 97.8 | CF NFkB conf 114.1
O=C1NC(=S)NC(=O)C1=Cc1cccn1-c1ccc(O)cc1	Peg3 prom inh-1 70.8, HIF-2a inh 55.7 | Peg3 prom inh-2 49.1
CC1=CC2OC3CC4OC(=O)C=CC=CC(C(C)O)OCC(O)C(C)CC(=O)OCC2(CC1O)C4(C)C31CO1 (stereo not given)	Peg3 prom inh-1 96.5, KKLEB tox -51.8, CF NFkB block 85.5, HIF-2a inh 75.8, Shn3 inh set2 93.5 | Peg3 prom inh-2 97.7 | HIF-2a inh conf 73.3 | HIF-1a cs 105.2
CCCCn1nnnc1C(CCc1ccccc1)N1CCC(n2c(=O)[nH]c3ccccc32)CC1 (stereo not given)	Peg3 prom inh-1 81.9, CF NFkB block 88.0 | CF NFkB conf 73.9
COc1ccc(C(c2nnnn2-c2ccc3c(c2)OCCO3)N2CCC(n3c(=O)[nH]c4ccccc43)CC2)cc1 (stereo not given)	Peg3 prom inh-1 62.5, CF NFkB block 61.0 | CF NFkB conf inactive
COc1cccc(NC(=O)[C@@H](NC(=O)N2C[C@H]3C[C@@H](C2)c2cccc(=O)n2C3)C(C)C)c1	none
COc1cc2c(c(OC)c1OC)-c1ccc(C(=O)O)cc1[C@@H](NC(C)=O)CC2	none
CCN(CC)C(=O)c1ccc(NC(=O)c2cccc(F)c2)cc1	none
O=C1C(Cl)=CC(=Nc2ccc(O)cc2)C=C1Cl	none

High-throughput results: PubChem BioAssay, several laboratories
